These results are taken from PubChem BioAssay (EPA / NIEHS).

The structures appear in SMILES notation. Records with an inconclusive call do not appear. Calls of active or inactive are those of the source. Rule for the calls: active = hit-call score of the fitted dose curve at least 0.9, where 1 is the maximum; inconclusive = response in the unintended direction; inactive = score below 0.9.

For test [1], the target named is Tyrosine-protein phosphatase non-receptor type 12 (Homo sapiens) (UniProt Q05209). The test is described as follows: NVS_ENZ_hPTPN12: NovaScreen (NVS) Enzymatic Assay for human Protein Tyrosine Phosphatase Non-receptor Type 12 (PTPN12) (AID 2283204). The gist of the method:
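Single-concentration duplicates (25 uM) preceded singleton concentration-response up to 50 uM for chemicals passing threshold. Cell-free recombinant PTPN12 activity was read 1.33 h after dosing via fluorescence after mobility-shift separation; loss of signal versus DMSO.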

The target in test [2] is Tyrosine-protein phosphatase non-receptor type 13 (Homo sapiens) (UniProt Q12923). The test is described as follows: NVS_ENZ_hPTPN13: NovaScreen (NVS) Enzymatic Assay for human Protein Tyrosine Phosphatase Non-receptor Type 13 (PTPN13) (AID 2283205). The gist of the method:
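Cell-free assay of recombinant human PTPN13 with a fluorescent substrate, product separated by electrophoretic mobility shift and read 0.5 h after dosing. Primary screen at 25 uM in duplicate, then concentration-response up to 50 uM. Loss of signal fitted against DMSO.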

The target of test [3] is human Protein Tyrosine Phosphatase Non-receptor Type 9 (PTPN9), PTPN9 (gene 5780) (UniProt P43378). The test is described as follows: NVS_ENZ_hPTPN9: NovaScreen (NVS) Enzymatic Assay for human Protein Tyrosine Phosphatase Non-receptor Type 9 (PTPN9) (AID 2283209). In a few lines: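 Sf9-expressed enzyme in a cell-free assay, fluorescence read 1.33 h after dosing with mobility-shift separation of substrate and product. Tested at 25 uM in duplicate, then up to 50 uM; signal loss versus DMSO.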

Test [4] concerns the target sheep Cyclooxygenase-2 (Cox2), PTGS2 (gene 443460) (UniProt P79208). The test is described as follows: NVS_ENZ_oCOX2: NovaScreen (NVS) Enzymatic Assay for sheep Cyclooxygenase-2 (Cox2) (AID 2283231). The gist of the method: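 Compounds were first run at 25 uM in duplicate against tissue-extracted ovine COX-2; those passing a preset inhibition threshold went to singleton concentration-response testing with a 50 uM maximum. Read-out: absorbance at 0.66 hour.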

Test [5] concerns the target human Sirtuin 3 (SIRT3), SIRT3 (gene 23410) (UniProt Q9NTG7). The test is described as follows: NVS_ENZ_hSIRT3: NovaScreen (NVS) Enzymatic Assay for human Sirtuin 3 (SIRT3) (AID 2283222). The gist of the method:
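Cell-free enzyme assay with recombinant protein and fluorescent substrate, product separated by electrophoretic mobility shift; read 1 hour after dosing. Screened in duplicate at 25 uM, then singleton concentration-response up to 50 uM; loss of signal versus DMSO.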

Test [6] deals with human Vascular Endothelial Growth Factor Receptor 2 (VEGFR2), KDR (gene 3791) (UniProt P35968). The test is described as follows: NVS_ENZ_hVEGFR2: NovaScreen (NVS) Enzymatic Assay for human Vascular Endothelial Growth Factor Receptor 2 (VEGFR2) (AID 2283230). The gist of the method: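 Cell-free recombinant VEGFR2 kinase, fluorescent substrate with electrophoretic mobility-shift separation; read 1 h after dosing. Screened at 25 uM in duplicate, hits to concentration-response up to 50 uM; loss-of-signal versus DMSO.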

Test [7] deals with human Rho Associated Coiled-coil Containing Protein Kinase 1 (ROCK1), ROCK1 (gene 6093) (UniProt Q13464). The test is described as follows: NVS_ENZ_hROCK1: NovaScreen (NVS) Enzymatic Assay for human Rho Associated Coiled-coil Containing Protein Kinase 1 (ROCK1) (AID 2283214). The gist of the method:
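Cell-free recombinant human ROCK1 activity assay; fluorescent substrate and product separated by electrophoretic mobility shift, read 1 h after dosing. Screened in duplicate at 25 uM; loss of signal versus DMSO baseline scored as inhibition.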

Test [8] concerns the target human Protein Tyrosine Phosphatase Non-receptor Type 6 (PTPN6), PTPN6 (gene 5777) (UniProt P29350). The test is described as follows: NVS_ENZ_hPTPN6: NovaScreen (NVS) Enzymatic Assay for human Protein Tyrosine Phosphatase Non-receptor Type 6 (PTPN6) (AID 2283210). The gist of the method:
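Cell-free assay with recombinant PTPN6 expressed in SF9 cells, fluorescent substrate, product separated from substrate by electrophoretic mobility shift; read 1.33 hours after dosing. Primary screen in duplicate at 25 uM, actives retested in concentration series; DMSO baseline.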

Test [9] addresses human Protein Tyrosine Phosphatase Non-receptor Type 4 (PTPN4), PTPN4 (gene 5775) (UniProt P29074). The test is described as follows: NVS_ENZ_hPTPN4: NovaScreen (NVS) Enzymatic Assay for human Protein Tyrosine Phosphatase Non-receptor Type 4 (PTPN4) (AID 2283208). The gist of the method:
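Cell-free assay of PTPN4 expressed in Sf9 cells, using a fluorescent substrate with product separated by mobility shift; read 1.33 h after dosing. Single-point screen at 25 uM, then concentration-response up to 50 uM. Loss of signal relative to DMSO.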

Test [10] addresses human SRC Proto-Oncogene, Non-receptor Tyrosine Kinase (SRC), SRC (gene 6714) (UniProt P12931). The test is described as follows: NVS_ENZ_hSRC: NovaScreen (NVS) Enzymatic Assay for human SRC Proto-Oncogene, Non-receptor Tyrosine Kinase (SRC) (AID 2283223). The gist of the method: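 Cell-free kinase activity assay with fluorescent substrate, product separated by electrophoretic mobility shift, read 1 h after dosing. Duplicate single point at 25 uM, then concentration-response up to 50 uM; loss of signal versus DMSO.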

For test [11], the target named is human Protein Tyrosine Phosphatase Receptor Type B (PTPRB), PTPRB (gene 5787) (UniProt P23467). The test is described as follows: NVS_ENZ_hPTPRB: NovaScreen (NVS) Enzymatic Assay for human Protein Tyrosine Phosphatase Receptor Type B (PTPRB) (AID 2283211). In a few lines: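 Recombinant human PTPRB with a fluorescent substrate, product separated by electrophoretic mobility shift; read 1 h after dosing. Primary screen in duplicate at 25 uM; actives then retested in concentration series; loss of signal versus DMSO.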

For test [12], the target named is human Tropomyosin Receptor Kinase A (TRKA), NTRK1 (gene 4914) (UniProt P04629). The test is described as follows: NVS_ENZ_hTrkA: NovaScreen (NVS) Enzymatic Assay for human Tropomyosin Receptor Kinase A (TRKA) (AID 2283224). The gist of the method:
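Recombinant human TrkA activity read after 1 h by fluorescence with electrophoretic mobility shift separating substrate and product. Primary screen in duplicate at 25 uM; actives were rerun in concentration-response up to 50 uM. Loss of signal versus DMSO.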

Test [13] deals with human Vascular Endothelial Growth Factor Receptor 1 (VEGFR1), FLT1 (gene 2321) (UniProt P17948). The test is described as follows: NVS_ENZ_hVEGFR1: NovaScreen (NVS) Enzymatic Assay for human Vascular Endothelial Growth Factor Receptor 1 (VEGFR1) (AID 2283226). The gist of the method: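 Cell-free assay of recombinant human VEGFR1 kinase with substrate, measured 1 h after dosing; fluorescence with electrophoretic mobility-shift separation of substrate and product, referenced to DMSO; primary screen at 25 uM in duplicate, actives then run in concentration series.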

Test [14] has as its target human Sirtuin 1 (SIRT1), SIRT1 (gene 23411) (UniProt Q96EB6). The test is described as follows: NVS_ENZ_hSIRT1: NovaScreen (NVS) Enzymatic Assay for human Sirtuin 1 (SIRT1) (AID 2283219). In a few lines: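 Cell-free recombinant SIRT1 with a fluorescent substrate; substrate and product separated by electrophoretic mobility shift and read by fluorescence intensity, 1 h after dosing. Primary screen at 25 uM in duplicate; hits re-run in concentration-response up to 50 uM, relative to DMSO.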

The target of test [15] is human Protein Tyrosine Phosphatase Receptor Type F (PTPRF), PTPRF (gene 5792) (UniProt P10586). The test is described as follows: NVS_ENZ_hPTPRF: NovaScreen (NVS) Enzymatic Assay for human Protein Tyrosine Phosphatase Receptor Type F (PTPRF) (AID 2283213). The gist of the method: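 Cell-free fluorescence enzyme assay with recombinant protein and substrate; product separated by electrophoretic mobility shift. Read 1 h after dosing, single 25 uM duplicate screen, then concentration-response up to 50 uM; loss of signal vs DMSO.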

Test [16] deals with human Sirtuin 2 (SIRT2), SIRT2 (gene 22933) (UniProt Q8IXJ6). The test is described as follows: NVS_ENZ_hSIRT2: NovaScreen (NVS) Enzymatic Assay for human Sirtuin 2 (SIRT2) (AID 2283217). The gist of the method: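 Cell-free recombinant human SIRT2, fluorescent substrate with product separated by electrophoretic mobility shift, 1 hr. Screened in duplicate at 25 uM; hits rerun singly in concentration-response up to 50 uM, relative to DMSO.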

Test [17] concerns the target Tyrosine-protein phosphatase non-receptor type 14 (Homo sapiens) (UniProt Q15678). The test is described as follows: NVS_ENZ_hPTPN14: NovaScreen (NVS) Enzymatic Assay for human Protein Tyrosine Phosphatase Non-receptor Type 14 (PTPN14) (AID 2283206). In a few lines:
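Cell-free recombinant human PTPN14 with fluorescent substrate, read 0.5 h after dosing by fluorescence and electrophoretic mobility shift separating substrate from product. Primary screen at 25 uM in duplicate; hits run to 50 uM maximum; loss of signal versus DMSO.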

The target of test [18] is human Protein Tyrosine Phosphatase Receptor Type M (PTPRM), PTPRM (gene 5797) (UniProt P28827). The test is described as follows: NVS_ENZ_hPTPRM: NovaScreen (NVS) Enzymatic Assay for human Protein Tyrosine Phosphatase Receptor Type M (PTPRM) (AID 2283215). The gist of the method:
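Cell-free recombinant PTPRM with fluorogenic substrate; product separated from substrate by electrophoretic mobility shift and read by fluorescence, 1.33 h after dosing. Primary screen single concentration (25 uM) in duplicate; actives retested in concentration series; loss of signal versus DMSO.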

Test [19] has as its target rabbit Imidazoline 2 Central (I2C), CKB (gene 100009085) (UniProt P00567). The test is described as follows: NVS_ENZ_rabI2C: NovaScreen (NVS) Enzymatic Assay for rabbit Imidazoline 2 Central (I2C) (AID 2283228). The gist of the method: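 Rabbit brain membranes, cell-free; readout by filter-based scintillation counting 1.5 hours after dosing, loss of signal vs DMSO. Initial duplicate test at 25 uM, then concentration-response with 50 uM top concentration.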

Sequence of human Protein Tyrosine Phosphatase Non-receptor Type 9 (PTPN9), PTPN9 (gene 5780) (P43378 whole entry, looked up): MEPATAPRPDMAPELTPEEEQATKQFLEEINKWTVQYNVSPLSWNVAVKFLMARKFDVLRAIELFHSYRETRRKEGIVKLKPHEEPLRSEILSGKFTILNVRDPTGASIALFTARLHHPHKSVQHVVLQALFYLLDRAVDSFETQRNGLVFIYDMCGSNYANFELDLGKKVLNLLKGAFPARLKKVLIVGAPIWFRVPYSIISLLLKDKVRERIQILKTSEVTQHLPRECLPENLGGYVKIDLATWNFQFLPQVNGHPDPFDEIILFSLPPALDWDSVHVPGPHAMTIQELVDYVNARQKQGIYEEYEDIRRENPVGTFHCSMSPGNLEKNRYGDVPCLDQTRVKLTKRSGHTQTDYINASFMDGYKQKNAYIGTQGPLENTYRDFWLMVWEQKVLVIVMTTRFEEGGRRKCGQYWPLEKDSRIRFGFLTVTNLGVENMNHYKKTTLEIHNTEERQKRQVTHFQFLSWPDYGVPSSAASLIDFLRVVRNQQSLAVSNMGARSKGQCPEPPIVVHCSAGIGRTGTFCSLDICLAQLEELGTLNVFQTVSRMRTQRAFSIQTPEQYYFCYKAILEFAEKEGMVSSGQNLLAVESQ
Sequence of human Protein Tyrosine Phosphatase Non-receptor Type 4 (PTPN4), PTPN4 (gene 5775) (P29074 whole entry, looked up): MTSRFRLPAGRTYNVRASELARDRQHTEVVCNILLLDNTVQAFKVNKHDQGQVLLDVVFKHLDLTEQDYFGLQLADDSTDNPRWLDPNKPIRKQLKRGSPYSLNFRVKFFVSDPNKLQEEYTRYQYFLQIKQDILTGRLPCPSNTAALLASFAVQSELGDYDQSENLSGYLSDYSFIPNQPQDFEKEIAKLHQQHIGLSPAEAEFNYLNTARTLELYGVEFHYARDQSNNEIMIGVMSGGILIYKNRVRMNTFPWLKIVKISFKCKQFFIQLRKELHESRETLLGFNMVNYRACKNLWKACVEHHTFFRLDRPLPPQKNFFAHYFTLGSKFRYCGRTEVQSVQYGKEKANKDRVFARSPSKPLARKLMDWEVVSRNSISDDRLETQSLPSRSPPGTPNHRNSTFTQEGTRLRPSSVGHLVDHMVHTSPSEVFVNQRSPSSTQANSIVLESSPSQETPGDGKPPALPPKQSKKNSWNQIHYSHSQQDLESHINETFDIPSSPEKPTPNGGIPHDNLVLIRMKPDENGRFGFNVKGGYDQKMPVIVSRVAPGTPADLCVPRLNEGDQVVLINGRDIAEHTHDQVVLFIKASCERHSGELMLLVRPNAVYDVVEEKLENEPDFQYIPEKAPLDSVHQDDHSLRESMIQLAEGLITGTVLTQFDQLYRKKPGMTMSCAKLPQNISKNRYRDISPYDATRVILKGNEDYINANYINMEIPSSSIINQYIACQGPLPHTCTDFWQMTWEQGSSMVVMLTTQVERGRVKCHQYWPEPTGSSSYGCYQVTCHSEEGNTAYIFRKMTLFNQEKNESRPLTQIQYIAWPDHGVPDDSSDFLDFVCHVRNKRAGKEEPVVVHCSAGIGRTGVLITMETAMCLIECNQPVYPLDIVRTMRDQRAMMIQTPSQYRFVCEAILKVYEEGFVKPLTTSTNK
Sequence of Tyrosine-protein phosphatase non-receptor type 13 (Homo sapiens) (Q12923 whole entry, looked up): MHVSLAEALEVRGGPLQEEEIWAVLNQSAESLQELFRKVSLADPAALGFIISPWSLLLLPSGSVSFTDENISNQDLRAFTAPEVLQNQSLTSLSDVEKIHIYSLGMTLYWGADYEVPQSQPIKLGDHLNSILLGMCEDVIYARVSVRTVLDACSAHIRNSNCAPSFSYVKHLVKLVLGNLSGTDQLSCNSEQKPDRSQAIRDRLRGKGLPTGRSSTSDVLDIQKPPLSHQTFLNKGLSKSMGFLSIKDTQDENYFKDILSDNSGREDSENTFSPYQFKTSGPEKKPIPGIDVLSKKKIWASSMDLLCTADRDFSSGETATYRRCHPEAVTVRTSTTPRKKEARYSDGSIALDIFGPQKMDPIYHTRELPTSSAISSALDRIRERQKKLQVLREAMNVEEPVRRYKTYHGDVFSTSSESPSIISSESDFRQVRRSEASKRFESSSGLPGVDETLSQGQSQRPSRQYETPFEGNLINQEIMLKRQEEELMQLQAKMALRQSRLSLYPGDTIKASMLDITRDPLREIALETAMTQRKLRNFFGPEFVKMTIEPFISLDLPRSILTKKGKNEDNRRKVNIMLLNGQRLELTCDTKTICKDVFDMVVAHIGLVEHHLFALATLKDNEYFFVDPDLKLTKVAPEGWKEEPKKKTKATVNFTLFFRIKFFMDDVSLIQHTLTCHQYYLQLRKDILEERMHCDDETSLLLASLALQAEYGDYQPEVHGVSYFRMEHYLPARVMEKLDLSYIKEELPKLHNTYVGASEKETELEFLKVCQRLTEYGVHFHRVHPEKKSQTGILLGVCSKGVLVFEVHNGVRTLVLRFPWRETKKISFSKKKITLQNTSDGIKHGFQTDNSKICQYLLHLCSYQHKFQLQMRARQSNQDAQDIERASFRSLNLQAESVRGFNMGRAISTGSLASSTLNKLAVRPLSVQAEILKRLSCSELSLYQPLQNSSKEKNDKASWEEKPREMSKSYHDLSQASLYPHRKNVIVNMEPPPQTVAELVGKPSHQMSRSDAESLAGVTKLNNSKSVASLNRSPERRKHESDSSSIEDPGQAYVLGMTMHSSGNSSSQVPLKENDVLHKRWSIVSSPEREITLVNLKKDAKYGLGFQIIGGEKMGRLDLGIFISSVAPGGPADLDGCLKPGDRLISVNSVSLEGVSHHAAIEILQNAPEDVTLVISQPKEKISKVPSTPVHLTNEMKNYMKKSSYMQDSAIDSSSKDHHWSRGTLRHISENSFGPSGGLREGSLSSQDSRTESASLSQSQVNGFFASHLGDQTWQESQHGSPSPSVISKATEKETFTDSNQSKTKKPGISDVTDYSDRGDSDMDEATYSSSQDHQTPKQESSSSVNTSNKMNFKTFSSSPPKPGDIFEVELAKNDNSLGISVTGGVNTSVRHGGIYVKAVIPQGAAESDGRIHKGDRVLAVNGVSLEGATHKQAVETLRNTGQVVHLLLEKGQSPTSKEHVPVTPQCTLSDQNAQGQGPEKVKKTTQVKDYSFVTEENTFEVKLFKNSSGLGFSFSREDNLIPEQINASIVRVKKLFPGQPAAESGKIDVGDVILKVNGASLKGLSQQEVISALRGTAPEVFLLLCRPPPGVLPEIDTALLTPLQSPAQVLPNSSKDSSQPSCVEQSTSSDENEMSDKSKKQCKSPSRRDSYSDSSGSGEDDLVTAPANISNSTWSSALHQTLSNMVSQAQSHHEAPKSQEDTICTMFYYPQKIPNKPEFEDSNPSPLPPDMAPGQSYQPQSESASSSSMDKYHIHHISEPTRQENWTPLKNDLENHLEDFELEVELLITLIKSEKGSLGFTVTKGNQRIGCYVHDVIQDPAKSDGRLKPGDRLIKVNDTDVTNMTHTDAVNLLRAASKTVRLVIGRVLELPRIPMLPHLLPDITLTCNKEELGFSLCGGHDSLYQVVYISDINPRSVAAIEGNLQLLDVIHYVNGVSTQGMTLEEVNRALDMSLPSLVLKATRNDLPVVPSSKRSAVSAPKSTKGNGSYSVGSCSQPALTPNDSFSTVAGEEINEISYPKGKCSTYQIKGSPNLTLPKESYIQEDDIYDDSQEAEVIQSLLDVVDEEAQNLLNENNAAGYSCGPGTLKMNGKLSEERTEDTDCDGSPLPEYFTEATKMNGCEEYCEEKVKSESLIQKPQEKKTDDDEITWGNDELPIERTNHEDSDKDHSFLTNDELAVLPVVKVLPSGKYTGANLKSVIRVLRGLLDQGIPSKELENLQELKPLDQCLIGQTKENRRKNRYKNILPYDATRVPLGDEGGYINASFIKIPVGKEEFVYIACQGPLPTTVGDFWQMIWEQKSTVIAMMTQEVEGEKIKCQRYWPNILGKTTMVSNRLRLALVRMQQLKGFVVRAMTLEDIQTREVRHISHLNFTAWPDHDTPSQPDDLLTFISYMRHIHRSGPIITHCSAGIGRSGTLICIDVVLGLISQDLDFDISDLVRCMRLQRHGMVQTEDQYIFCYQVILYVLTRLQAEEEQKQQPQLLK
Sequence of human Sirtuin 3 (SIRT3), SIRT3 (gene 23410) (Q9NTG7 whole entry, looked up): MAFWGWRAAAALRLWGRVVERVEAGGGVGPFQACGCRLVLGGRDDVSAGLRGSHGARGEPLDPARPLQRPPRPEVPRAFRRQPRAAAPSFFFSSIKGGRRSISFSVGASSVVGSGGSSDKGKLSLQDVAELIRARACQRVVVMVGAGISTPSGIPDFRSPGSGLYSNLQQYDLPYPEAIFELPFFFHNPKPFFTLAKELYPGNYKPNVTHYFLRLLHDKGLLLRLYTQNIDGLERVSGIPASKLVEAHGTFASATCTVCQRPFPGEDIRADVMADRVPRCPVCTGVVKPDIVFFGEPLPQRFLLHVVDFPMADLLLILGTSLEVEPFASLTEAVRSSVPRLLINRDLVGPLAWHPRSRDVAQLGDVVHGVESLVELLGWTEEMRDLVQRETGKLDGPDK
Sequence of sheep Cyclooxygenase-2 (Cox2), PTGS2 (gene 443460) (P79208 whole entry, looked up): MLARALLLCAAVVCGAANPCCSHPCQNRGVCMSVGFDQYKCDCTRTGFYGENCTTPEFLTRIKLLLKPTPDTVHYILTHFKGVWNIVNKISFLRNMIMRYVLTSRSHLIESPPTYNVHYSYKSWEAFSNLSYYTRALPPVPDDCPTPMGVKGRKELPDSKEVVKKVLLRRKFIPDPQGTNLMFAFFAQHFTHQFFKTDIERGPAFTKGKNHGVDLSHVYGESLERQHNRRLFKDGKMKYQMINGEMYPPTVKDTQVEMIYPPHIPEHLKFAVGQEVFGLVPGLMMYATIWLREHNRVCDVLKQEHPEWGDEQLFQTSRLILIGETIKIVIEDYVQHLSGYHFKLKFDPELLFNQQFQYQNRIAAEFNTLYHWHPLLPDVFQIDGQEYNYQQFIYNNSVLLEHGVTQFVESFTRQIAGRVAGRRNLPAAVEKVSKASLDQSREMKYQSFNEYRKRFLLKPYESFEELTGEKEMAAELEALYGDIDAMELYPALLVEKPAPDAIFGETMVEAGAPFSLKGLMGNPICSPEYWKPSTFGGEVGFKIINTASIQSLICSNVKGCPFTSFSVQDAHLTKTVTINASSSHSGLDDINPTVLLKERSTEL

Regarding `CCOC(=O)C(C)(C)Oc1ccc(Cl)cc1`, the compound was called inactive in test [1], in test [2] and in test [3]. The AC50 (usually the concentration giving half of the maximal activity seen) in test [4] is 8.26 µM (active).
For the compound `COc1cc(-c2nc(NC(=O)c3cc4cc(C)cc(C)c4n3CC(=O)O)sc2CCC2CCCCC2)c(OC)cc1Cl`, the AC50 is 6.01 µM (active) in [2], 30.3 µM (active) in [5] and 7.16 µM (active) in test [6].
Consider `CC(=O)OCCOCCOCCOC(C)=O`, for which the call in [7] was inactive.
As for `NS(=O)(=O)c1cc2c(cc1Cl)NCNS2(=O)=O`, the outcome in test [3] was inactive.
Regarding `Oc1ccc2ccccc2c1N=Nc1ccccc1`, in [3], the AC50 was 25 µM (active). Further, the compound was called inactive in test [8].
For `Nc1ccc2c(c1)C(=O)c1ccccc1C2=O`, in test [9], the outcome was inactive.
Consider `CCCc1cc(=O)[nH]c(=S)[nH]1`, for which the result in [2] and in [10] was inactive.
Regarding `FC(F)(F)C(F)(F)C(F)(F)C(F)(F)C(F)(F)C(F)(F)CCI`, the compound was called inactive in [1], in test [9], in [11], in test [12] and in test [13].
Turning to `O=C(O)CCCCC(=O)O`, the call in test [3] was inactive.
For `Cc1nc(C)nc(N2C[C@@H](C)N(c3ccnc([C@@H](C)O)n3)[C@@H](C)C2)n1`, the call in test [7] was inactive.
Consider `C[C@]12C=CC(=O)C=C1CC[C@@H]1[C@@H]2C(=O)C[C@@]2(C)[C@H]1CC[C@]2(O)C(=O)CO`, for which the compound was called inactive in test [8].
On the same count and under the same terms, in the case of `Cc1ccc(C)c(C)c1` it was “inactive”; in that of `COc1ccc(C)cc1N`, “inactive”.
For `Cc1cccc([N+](=O)[O-])c1C`, the compound was classed as inactive in test [7] and in test [14].
With `CC(C)c1ccc(C(=O)N=C(N)N)cc1S(C)(=O)=O`, the compound was classed as inactive in [15], in [16] and in test [5].
Take `O=C(O)Cc1ccccc1Nc1c(Cl)cccc1Cl`: the call in test [8] was inactive.
As to `CC1(C)CC(N=C=O)CC(C)(CN=C=O)C1` (centres undefined), the AC50 in test [2] was 6.77 µM (active). Moreover, in test [5], the call was inactive.
Take `CC(=O)OC/C=C(\C)CCC=C(C)C`: the call in test [17] was inactive. Also, in test [4], the AC50 is 9.67 µM (active).
In the case of `CCCCCCCCCCC`, the outcome in [3] and in test [13] was inactive.
In the case of `CCc1c(C(=O)NN2CCCCC2)nn(-c2ccc(Cl)cc2Cl)c1-c1ccc(Br)cc1`, the call in [1], in [3], in test [8], in [15], in test [13] and in test [6] was inactive. In addition, the AC50 in [2] was 0.0976 µM (active).
As for `C1CCC(SSC2CCCCC2)CC1`, the compound was classed as inactive in [17].
With `O=C(OCCCCCOC(=O)c1ccccc1)c1ccccc1`, the outcome in [9], in test [3], in test [15], in test [18], in [14] and in test [10] was inactive. Further, the call in test [6] was inactive.
In the case of `Nc1ccccc1N`, the AC50 in test [3] is 9.86 µM (active); in [4], 14.9 µM (active). Also, the result in test [19] was inactive.
